Results taken from PubChem BioAssay AID602292 (National Center for Advancing Translational Sciences (NCATS), 2012).
The campaign covered roughly 1,300 compounds. About 380 (29%) were called active. About 37% were inconclusive and are not listed. Calls follow the shape of the dose curve; as a rule, active = well fitted inhibition curve with a large enough effect; inconclusive = small, poorly fitted or top-dose-only effect; inactive = flat fitted curve, though single readings scatter. The list shows a part of the results.

molecular target: Thyrotropin receptor (Homo sapiens) (UniProt P16473); assay: qHTS for antagonists of the Thyroid Stimulation Hormone Receptor: Hit Validation in Primary Screen; conditions: TSHR-expressing cells, cAMP antagonist mode; series mostly up to 58 µM; activity change, negative = inhibition: at the top concentration; also: nearly all actives have a fitted effect of over 80% in size;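 as to activity change, negative = inhibition: cells stimulated with TSH at EC80 of 4 nM during compound exposure; cAMP by competitive HTRF where cellular cAMP lowers the 665 nm FRET signal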
Summary of the method: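 Competitive HTRF detected cAMP in lysates of TSHR cells, read 30 minutes after antibody and d2 addition at room temperature. Before lysis, cells had 2 hours at 37 deg C with compound plus EC80 TSH, 4nM final.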
% is scaled to controls: 0 for no effect and ±100 for the full control effect; potency is read from the fitted curve at half-maximal effect.

Sequence of Thyrotropin receptor (Homo sapiens) (P16473 whole entry, looked up): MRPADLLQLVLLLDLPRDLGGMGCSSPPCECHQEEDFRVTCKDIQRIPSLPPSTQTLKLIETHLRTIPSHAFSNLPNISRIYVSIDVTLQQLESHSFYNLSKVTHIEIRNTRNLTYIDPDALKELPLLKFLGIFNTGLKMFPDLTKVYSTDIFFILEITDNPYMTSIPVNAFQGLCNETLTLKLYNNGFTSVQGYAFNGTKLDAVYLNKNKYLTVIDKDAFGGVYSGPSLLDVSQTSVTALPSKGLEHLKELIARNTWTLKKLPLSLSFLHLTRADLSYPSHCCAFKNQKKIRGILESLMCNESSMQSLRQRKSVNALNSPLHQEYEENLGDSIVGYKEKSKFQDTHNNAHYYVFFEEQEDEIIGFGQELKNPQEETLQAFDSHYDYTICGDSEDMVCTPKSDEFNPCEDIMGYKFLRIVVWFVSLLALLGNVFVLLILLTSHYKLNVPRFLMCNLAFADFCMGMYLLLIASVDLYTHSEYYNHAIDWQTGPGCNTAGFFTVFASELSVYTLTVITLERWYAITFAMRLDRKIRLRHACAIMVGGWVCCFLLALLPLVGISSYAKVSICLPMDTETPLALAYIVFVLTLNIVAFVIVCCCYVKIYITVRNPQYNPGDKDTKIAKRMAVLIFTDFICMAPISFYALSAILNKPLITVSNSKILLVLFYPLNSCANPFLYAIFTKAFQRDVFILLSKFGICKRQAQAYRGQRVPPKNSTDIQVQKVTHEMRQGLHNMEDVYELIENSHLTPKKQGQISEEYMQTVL

| SMILES | activity change, negative = inhibition | Potency |
| --- | --- | --- |
| CSCCCNC(=O)c1ccc(OC2CCN(C(=O)c3cccnc3)CC2)cc1 | -5.76% (inactive) |  |
| CSCc1cc(N2CCOCC2)nc(SCc2ccc(Cl)cc2Cl)n1 | -10.1% (inactive) |  |
| Cc1ccc(NC(=O)Cn2ncc3c([nH]c4ccccc43)c2=O)cc1Cl | -8.04% (inactive) |  |
| O=C(NN=C1CCCC1)c1cc(Cl)cc(Cl)c1O | -9.28% (inactive) |  |
| c1ccc2c(CSc3ncnc4nc[nH]c34)cccc2c1 |  | 30.1 µM (active) |
| Cc1ccc(CNC(=O)CSc2nnc3c(n2)[nH]c2ccccc23)cc1 | -0.519% (inactive) |  |
| Fc1ccc2[nH]c3c(N4CCN(c5ccccc5)CC4)ncnc3c2c1 |  | 30.1 µM (active) |
| O=C(O)c1ccc(S(=O)(=O)/N=C2\C=C(Nc3ccccc3F)C(=O)c3ccccc32)cc1 |  | 37.9 µM (active) |
| COc1cc(NC(=O)Cn2nc(C(F)(F)F)c(Br)c2C)cc([N+](=O)[O-])c1 |  | 26.9 µM (active) |
| C/C(=N\NC(=O)c1cccc(Cl)c1)C1C(=O)c2ccccc2C1=O |  | 12 µM (active) |
| O=C(COC(=O)c1ccccc1C(=O)c1ccc(Cl)c([N+](=O)[O-])c1)NC1CCCCCC1 |  | 23.9 µM (active) |
| CCOc1ccccc1NC(=O)C(NCCc1ccc(OC)cc1)c1ccccc1 (configuration not stated) | -6.08% (inactive) |  |
| N#Cc1ccc(NC(=O)Nc2ccc(Cl)cc2)cc1 |  | 7.57 µM (active) |
| Clc1ccccc1CN(Cc1ccccc1)c1ncnc2nc[nH]c12 |  | 26.9 µM (active) |
| CC1=N/C(=C\c2ccc([N+](=O)[O-])cc2)C(=O)N1c1ccc(Cl)cc1 | -0.461% (inactive) |  |
| COC(=O)c1sc(NC(=O)C(C)C)c(C(=O)OC)c1C | -4.29% (inactive) |  |
| CC[C@@H](C(=O)[C@@H](C)[C@@H](O)[C@H](C)CCc1ccc(C)c(O)c1C(=O)O)[C@H]1O[C@](CC)([C@H]2CC[C@](O)(CC)[C@H](C)O2)C[C@@H]1C |  | 4.78 µM (active) |
| COCc1c(C(=O)Nc2cccc(S(=O)(=O)N3CCCCC3)c2)oc2ccccc12 | -16.5% (inactive) |  |
| CCOC(=O)c1c(NC(=O)/C=C/C(=O)O)sc(C)c1-c1ccc(C)c(C)c1 |  | 23.9 µM (active) |
| COCCNC(=O)CN1C(=O)c2cccc3cccc1c23 | -3.72% (inactive) |  |
| CN(Cc1ccco1)S(=O)(=O)c1csc(C(N)=O)c1 | -3.34% (inactive) |  |
| N#Cc1c(F)cccc1N1CCN(Cc2ccc3c(c2)OCO3)CC1 | -2.54% (inactive) |  |
| CCOc1ccc(-c2csc(/C(C#N)=C\c3ccc(O)c([N+](=O)[O-])c3)n2)cc1 |  | 6.01 µM (active) |
| COc1ccc(C(=O)NC2CCCc3c2cnn3-c2cccc(C)c2C)c(OC)n1 (configuration not stated) |  | 21.3 µM (active) |
| Cc1ccc(S(=O)(=O)N(Cc2ccccc2)c2ccccc2C(=O)N2CCCCC2)cc1 | -7.23% (inactive) |  |
| COC(=O)C1C(=O)NC(SC)=C(C#N)C1c1ccccc1 (configuration not stated) | -3.77% (inactive) |  |
| Nc1ccc(C(=O)NC2CCSc3ccccc32)cc1[N+](=O)[O-] (configuration not stated) | -14.1% (inactive) |  |
